Where “and” joins values, the source holds several entries; their conditions need not be identical. Identical values can stand only once. Records with an inconclusive call do not appear. Where a structure was tested more than once in an assay, its records may differ in their call. Calls of active or inactive are those of the source. Unless noted, calls follow the shape of the dose curve; as a rule, active = well fitted curve in the direction sought with a large enough effect in the repeat runs; inconclusive = weak or mixed curves; inactive = no such curve, though single readings can be large; an effect the other way counts as inactive or inconclusive.
Experiments:
[1] = qHTS assay to identify small molecule agonists of the hypoxia (HIF-1) signaling pathway - cell viability counter screen (AID 1224844; calls by dose curve; also: nearly all actives have a fitted effect of over 50% in size)
Method in brief: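 Cytotoxicity measured by CellTiter-Glo ATP luminescence in the wells also read for beta-lactamase signal. Cells were HRE-bla ME-180 (2,000/well, 0.5% dialyzed FBS), exposed to compounds for 17 h at 37C.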

[2] = qHTS assay to identify small molecule agonists of H2AX (AID 1224845; active = well fitted activation curve with a large enough effect in the signal ratio in the repeat runs, not every such curve was filed as active; the % refers to the signal ratio; also: potency is read from the fitted curve at half-maximal effect)
Method in brief: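 Phospho-H2AX Ser139 measured by HTRF (ex 320 nm; em 665 and 620 nm) after 24 hr antibody incubation. Compounds, 15 concentrations, 0.76% DMSO, were applied to CHO-K1 cells for 3hr at 37C before lysis.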

[3] = qHTS assay to identify small molecule agonists of the hypoxia (HIF-1) signaling pathway (AID 1224846; active = well fitted activation curve with a large enough effect in the signal ratio in the repeat runs, not every such curve was filed as active; the % refers to the signal ratio)
Method in brief: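 Compounds added to ME-180 cells carrying hypoxia-response-element beta-lactamase reporter (0.5% dialyzed FBS, 5 h preplating), 17 h at 37C; agonist activity detected by CCF4-AM B/G FRET read-out.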

[4] = qHTS assay to identify small molecule agonists of H2AX - cell viability counter screen (AID 1224847; calls by dose curve; also: nearly all actives have a fitted effect of over 30% in size; also: potency is read from the fitted curve at half-maximal effect)
Method in brief: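 Read-out: CellTiter-Glo luminescence, 30 min RT. Cells: wild-type CHO-K1, 1000/well, 10% FBS, plated overnight at 37C. Treatment: 15 concentrations, 3 hr, 37C, 0.76% DMSO.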

[5] = qHTS assay to identify small molecule antagonists of the estrogen related receptor (ERR) signaling pathway from Tox21 library (AID 1224848); also: nearly all actives have a fitted effect of over 50% in size; also: potency is read from the fitted curve at half-maximal effect
Method in brief: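 ERR cell line, 2,000 cells/well. 6 h settle, then compound (DMSO) added; 18 h at 37 C; ONE-Glo luminescence after 30 min RT.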

[6] = qHTS RealTime-Glo MT Cell Viability Assay in HepG2 cells - 24 hour (AID 1224867); also: nearly all actives have a fitted effect of over 50% in size; also: potency is read from the fitted curve at half-maximal effect
Method in brief: (§1)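 Cell number in HepG2 cultures estimated from NanoLuc luminescence generated by metabolic reduction of a prosubstrate by living cells. The homogeneous, nonlytic format allowed repeated reads at 0, 8, 16, 24, 32 and 40 h of compound exposure.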

[7] = qHTS RealTime-Glo MT Cell Viability Assay in HEK293 cells - 32 hour (AID 1224868); also: nearly all actives have a fitted effect of over 50% in size; also: potency is read from the fitted curve at half-maximal effect
Method in brief: (§2)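 Homogeneous bioluminescent viability format in HEK293 cells (600 cells/well). Following 5 h at 37 C/5% CO2, 23 nL compound was pintooled; the signal was measured repeatedly during 40 h incubation.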

[8] = A CellTox Green Cytotoxicity Assay to monitor cytotoxicity in HEK293 cells - 0 hour (AID 1224869); also: nearly all actives have a fitted effect of over 50% in size
Method in brief: (§3)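 Fluorescence from a DNA-binding dye excluded by viable cells was measured repeatedly in the same HEK293 wells (600 cells/well) during continuous compound exposure at 37 C. Each assay gives one read point: 0, 8, 16, 24, 32 or 40 h.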

[9] = qHTS RealTime-Glo MT Cell Viability Assay in HepG2 cells - 40 hour (AID 1224870); also: nearly all actives have a fitted effect of over 50% in size; also: potency is read from the fitted curve at half-maximal effect
Method in brief: (§4)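 Real-time viability: cells seeded at 600 per well together with NanoLuc and cell-permeant prosubstrate, compounds added after 5 h incubation. Luminescence tracked at 0, 8, 16, 24, 32 and 40 h of exposure.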

[10] = A CellTox Green Cytotoxicity Assay to monitor cytotoxicity in HEK293 cells - 40 hour (AID 1224871); also: nearly all actives have a fitted effect of over 45% in size; also: potency is read from the fitted curve at half-maximal effect
Method in brief: as §3

[11] = qHTS RealTime-Glo MT Cell Viability Assay in HepG2 cells - 8 hour (AID 1224873); also: nearly all actives have a fitted effect of over 55% in size
Method in brief: as §4

[12] = qHTS RealTime-Glo MT Cell Viability Assay in HEK293 cells - 40 hour (AID 1224874); conditions: RealTime-Glo luminescence; max response: stronger effect = lower value; also: nearly all actives have a fitted effect of over 50% in size; also: potency is read from the fitted curve at half-maximal effect
Method in brief: (§5)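 Luminescence, which tracks viable cell number through reduction of the prosubstrate to a NanoLuc substrate, was read over continuous 37 C culture. Cells (600/well) were premixed with reagent and rested 5 h before 23 nL of compound in DMSO was pinned.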

[13] = A CellTox Green Cytotoxicity Assay to monitor cytotoxicity in HEK293 cells - 24 hour (AID 1224875); also: nearly all actives have a fitted effect of over 45% in size
Method in brief: as §3

[14] = A CellTox Green Cytotoxicity Assay to monitor cytotoxicity in HepG2 cells - 16 hour (AID 1224876); also: nearly all actives have a fitted effect of over 45% in size; also: potency is read from the fitted curve at half-maximal effect
Method in brief: (§6)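 Real-time cytotoxicity: fluorescence of a cell-impermeant cyanine dye binding DNA of dead HepG2 cells, measured repeatedly (0–40 h) during compound exposure at 37 C. Cells seeded 600/well with reagent, dosed after 5 h.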

[15] = qHTS RealTime-Glo MT Cell Viability Assay in HepG2 cells - 32 hour (AID 1224877); also: nearly all actives have a fitted effect of over 55% in size; also: potency is read from the fitted curve at half-maximal effect
Method in brief: as §1

[16] = A CellTox Green Cytotoxicity Assay to monitor cytotoxicity in HepG2 cells - 24 hour (AID 1224878); also: nearly all actives have a fitted effect of over 45% in size; also: potency is read from the fitted curve at half-maximal effect
Method in brief: as §6

[17] = A CellTox Green Cytotoxicity Assay to monitor cytotoxicity in HepG2 cells - 40 hour (AID 1224879); also: nearly all actives have a fitted effect of over 40% in size; also: potency is read from the fitted curve at half-maximal effect
Method in brief: as §6

[18] = qHTS RealTime-Glo MT Cell Viability Assay in HEK293 cells - 0 hour (AID 1224880)
Method in brief: as §5

[19] = qHTS RealTime-Glo MT Cell Viability Assay in HEK293 cells - 16 hour (AID 1224872); also: nearly all actives have a fitted effect of over 50% in size; also: potency is read from the fitted curve at half-maximal effect
Method in brief: as §2

[20] = qHTS assay to identify small molecule agonists of the estrogen related receptor (ERR) signaling pathway from Tox21 library (AID 1224849; calls by dose curve; also: nearly all actives have a fitted effect of over 15% in size); conditions: ERR reporter cell line, ONE-Glo luciferase, 18 h
Method in brief: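 Luminescent agonist read-out (One-Glo, 30-minute room-temperature incubation) following 18-hour compound treatment at 37 C of the ERR cell line, which had been plated 6 hours before dosing.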
% is scaled to controls: 0 for no effect and ±100 for the full control effect.

Oc1ccc(Cl)cc1Cl
inactive: Potency [1] | Potency [2] | outcome [3] | Potency [4] | Potency [5] | Potency [6] | Potency [7] | Potency [8] | Potency [9] | Potency [10] | Potency [11] | max response [12] 3.11% | Potency [13] | Potency [14] | Potency [15] | Potency [16] | Potency [17] | Potency [18]

CCCCSP(=O)(SCCCC)SCCCC
inactive: Potency [1] | Potency [2] | outcome [3] | Potency [4] | Potency [6] | Potency [7] | Potency [8] | Potency [9] | Potency [10] | Potency [19] | Potency [11] | max response [12] -17.8% and -14.6% | Potency [13] | Potency [14] | Potency [15] | Potency [16] | Potency [17] | Potency [18]

C=C(C)C#N
inactive: Potency [1] | Potency [2] | outcome [3] | Potency [4] | Potency [6] | Potency [8] | Potency [9] | Potency [10] | Potency [11] | max response [12] 3.27% | Potency [13] | Potency [14] | Potency [15] | Potency [16] | Potency [17] | Potency [18]
active: Potency [12] 5.49 µM
inactive and 21.9 µM (active): Potency [19]
inactive and 5.49 µM (active): Potency [7]

CCOP(=S)(OCC)OP(=S)(OCC)OCC
inactive: Potency [1] | Potency [2] | outcome [3] | Potency [4] | Potency [5] | Potency [6] | Potency [7] | Potency [8] | Potency [9] | Potency [10] | Potency [11] | max response [12] 3.87% and 10.7% | Potency [13] | Potency [14] | Potency [15] | Potency [16] | Potency [17] | Potency [18]

OC(c1ccc(Cl)cc1)(c1cncnc1)c1ccccc1Cl (stereo not given)
inactive: Potency [1] | outcome [3] | Potency [8] | Potency [18]
active: Potency [4] 115 µM | Potency [5] 11.1 µM and 54.5 µM | Potency [6] 31.4 µM | Potency [7] 6.27 µM and 24.5 µM | Potency [19] 11.2 µM
91.4 µM (active) and inactive: Potency [2]
25 µM (active) and inactive: Potency [16]
49.8 µM (active) and inactive: Potency [14]
17.7 µM (active) and inactive: Potency [9] | Potency [15] | Potency [17]
19.8 µM (active) and inactive: Potency [10]

O=C(O)c1nn(Cc2ccc(Cl)cc2Cl)c2ccccc12
inactive and 107 nM (active): Potency [16]
inactive and 95.2 nM (active): Potency [14] | Potency [17]
inactive: Potency [1] | Potency [2] | outcome [3] | Potency [4] | Potency [5] | activity change, positive = activation ([20]; at 42.5 µM (top of the series)) -5.39% | activity change, positive = activation ([20]; at 92.4 µM (top of the series)) -48% | Potency [6] | Potency [7] | Potency [8] | Potency [9] | Potency [19] | Potency [11] | max response [12] -3.1% and 1.84% | Potency [13] | Potency [15] | Potency [18]

N#Cc1nn(-c2c(Cl)cc(C(F)(F)F)cc2Cl)c(N)c1S(=O)C(F)(F)F (stereo not given)
active: Potency [4] 101 µM | Potency [5] 5.48 µM and 11.9 µM | Potency [7] 22 µM | Potency [19] 22 µM and 21.3 µM | Potency [12] 24.7 µM
inactive: Potency [1] | Potency [2] | outcome [3] | Potency [6] | Potency [8] | Potency [9] | Potency [11] | Potency [13] | Potency [14] | Potency [15] | Potency [16] | Potency [17] | Potency [18]

COc1ccc(O)c(C(C)(C)C)c1
inactive: Potency [1] | Potency [2] | outcome [3] | Potency [4] | Potency [6] | Potency [7] | Potency [8] | Potency [9] | Potency [10] | Potency [19] | Potency [11] | Potency [13] | Potency [14] | Potency [15] | Potency [18]

N#CCCCCC#N
inactive: Potency [1] | Potency [2] | outcome [3] | Potency [4] | Potency [5] | Potency [6] | Potency [7] | Potency [8] | Potency [9] | Potency [10] | Potency [19] | Potency [11] | max response [12] 1.71% and 10.7% | Potency [13] | Potency [14] | Potency [15] | Potency [16] | Potency [17] | Potency [18]

Nc1ccc2ccccc2c1
inactive: Potency [1] | Potency [2] | outcome [3] | Potency [4] | Potency [5] | Potency [6] | Potency [7] | Potency [8] | Potency [9] | Potency [10] | Potency [19] | Potency [11] | Potency [13] | Potency [14] | Potency [15] | Potency [16] | Potency [17] | Potency [18]

CC(C)(O)C(=O)Nc1ccc([N+](=O)[O-])c(C(F)(F)F)c1
active: Potency [4] 57.8 µM and 73.6 µM | Potency [5] 9.89 µM and 17.8 µM | Potency [7] 25.1 µM and 16 µM | Potency [19] 25.1 µM and 25.3 µM | Potency [12] 22.3 µM and 17.9 µM
inactive: Potency [1] | Potency [2] | outcome [3] | Potency [6] | Potency [8] | Potency [9] | Potency [10] | Potency [11] | Potency [13] | Potency [14] | Potency [15] | Potency [16] | Potency [17] | Potency [18]

O=C1CCCO1
inactive: Potency [1] | Potency [2] | outcome [3] | Potency [4] | Potency [5] | Potency [6] | Potency [7] | Potency [8] | Potency [9] | Potency [10] | Potency [19] | Potency [11] | max response [12] 17.8% and -9.6% | Potency [13] | Potency [14] | Potency [15] | Potency [16] | Potency [17] | Potency [18]

CN(C)c1nc(=O)n(C2CCCCC2)c(=O)n1C
inactive: Potency [1] | Potency [2] | outcome [3] | Potency [4] | Potency [6] | Potency [7] | Potency [8] | Potency [9] | Potency [10] | Potency [19] | Potency [11] | max response [12] 6.15% and 0.589% | Potency [13] | Potency [14] | Potency [15] | Potency [16] | Potency [17] | Potency [18]

From PubChem BioAssay (Tox21)
